# Measurements taken from PubChem BioAssay (NCATS).
# Records with an inconclusive call do not appear. Calls of active or inactive are those of the source. Calls come from the whole dose curve; as a rule, active = well fitted inhibition curve with a large enough effect; inconclusive = small, poorly fitted or top-dose-only effect; inactive = flat fitted curve, though single readings scatter.
# System: CRL-7250
# Test: qHTS assay to identify novel small-molecules to repurpose for Merkel cell carcinoma treatment (AID 1296009); note: nearly all actives have a fitted effect of over 60% in size
# Details: MCC and control cell lines, CellTiter-Glo viability, 72 h; series mostly up to 92 µM; activity change, negative = cytotoxicity: at the top concentration
# Summary of the method: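 72 hr, 37 degree celsius; NPC 8-pt / MIPE 11-pt dose response; compound pinned in DMSO; CellTiter-Glo, 10 min RT, luminescence; normalized to no-cell and DMSO controls.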
row,Compound,outcome
1,C=C1CC[C@H]2[C@@H](/C=C(\C)C(=O)[C@@]3(OC(C)=O)C[C@H](C)[C@H](OC(C)=O)[C@@H]3[C@H]1OC(C)=O)C2(C)C,inactive [at 17.4 µM]
2,O=C(Cc1ccc(Cl)cc1)Nc1cnccc1C(=O)O,inactive
3,C=C(C)[C@@H]1CC[C@]2(C(=O)O)CC[C@]3(C)C(CCC4[C@]5(C)C(CC[C@]43C)C(C)(C)[C@@H](O)[C@@H]5C(=O)O)C12 (some centres undefined),inactive [at 17.4 µM]
4,NC(=O)[C@H]1CCCCc2c1[nH]c1ccc(Cl)cc21,inactive [at 17.4 µM]
5,CC(=O)OC1C(O)C(C)=C(CCC(C)CC(=O)O)C2(C)CCCC(C)(C)C12 (centres undefined),inactive
6,CC(C)[C@@H]1C(=O)N(S(C)(=O)=O)[C@@H]2CCN(C(=O)/C=C/CN3CCCCC3)[C@H]21,inactive
7,CC1(C)C(=O)N2c3ccccc3[C@]3(CC(n4cnc5ccccc5c4=O)C(=O)O3)[C@H]2N1O (some centres undefined),inactive [at 17.4 µM]
8,Cc1ncc([N+](=O)[O-])n1C[C@H](O)CN1CCOCC1,inactive
9,CCOC(=O)CSc1nc2c(sc3ccccc32)c(=O)n1CCCN1CCCC1,inactive
10,Cc1c(N2C(=O)c3ccc(C(=O)O)cc3C2=O)c(=O)n(-c2ccccc2)n1C,inactive
11,CCC/C=C/C=C/C1CC(O)C2(O)C(=O)OCC12 (centres undefined),inactive
12,C=C1C[C@]23C[C@H]1CC[C@H]2[C@]1(C)CCC[C@@](C)(C(=O)O)[C@H]1[C@@H]3C(=O)O,inactive
13,COc1cc(CC(COC2OC(CO)C(O)C(O)C2O)c2cc(/C=C/CO)cc(OC)c2O)ccc1O (centres undefined),inactive [at 17.4 µM]
14,COc1ccc2cc(C(C)C(=O)Oc3ccc(C(N)=S)cc3)ccc2c1 (centres undefined),inactive
